A selection: hits, their analogues and other compounds. The true share with any hit is near 2.7%.
RXFP1 agonist: RXFP1 (human) receptor agonism; HEK293T-RXFP1 cAMP TR-FRET, 30 min; response scale: percent of porcine relaxin response, buffer zero; Potency, µM (highest dose often 57.5 µM), inactives show top-dose activation, actives largely listed as activators; 0.3% of 370,000 active; AID 2676; Q9HBX9; active = well fitted activation curve with a large enough effect; inconclusive = small, poorly fitted or top-dose-only effect; also: potency is read from the fitted curve at half-maximal effect; % is scaled to controls: 0 for no effect and ±100 for the full control effect; nearly all actives have a fitted effect of over 60% in size
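HEK293 cells stably expressing RXFP1, treated 30 min at 37C with compounds plus PDE4 inhibitor Ro 20174; cAMP measured by HTRF TR-FRET. Normalized to buffer and 29 nM porcine relaxin; EC50 by Hill fit.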
ClpP mod: qHTS Assay for Activators of ClpP | 1.9% of 340,000 active | purified B. subtilis ClpP, FRET peptide cleavage, 20 min | ATP-dependent Clp protease proteolytic subunit (Bacillus subtilis (strain 168)), P80244 | AID 651965, 2013 | Potency, µM (series often up to 57.5 µM), for the others: top-dose activity change, negative = active; active = well fitted falling curve with a large enough effect; inconclusive = small, poorly fitted or top-dose-only effect; inactive = no such curve, though single readings can be large or run the other way; also: potency is read from the fitted curve at half-maximal effect; the source files actives as falling curves though it sought activators and does not explain the sign; nearly all actives have a fitted effect of over 65% in size
Target sequence (P80244 whole entry, looked up): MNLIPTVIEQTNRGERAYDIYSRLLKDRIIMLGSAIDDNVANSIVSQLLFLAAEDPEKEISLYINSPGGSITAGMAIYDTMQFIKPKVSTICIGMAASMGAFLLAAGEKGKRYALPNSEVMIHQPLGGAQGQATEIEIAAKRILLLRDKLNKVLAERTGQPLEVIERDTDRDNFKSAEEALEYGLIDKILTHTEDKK
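Purified B. subtilis ClpP, 10 microg/mL final in Tris/HCl pH8 with KCl, BSA, glycerol and Tween-20, cleaved an Abz/nitrotyrosine-quenched decapeptide. Fluorescence (ex 320, em 430) was read at 0 and 20 min at room temperature. Delta was normalized to 5.8 microM ADEP and DMSO/no-enzyme controls.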
gsp agonist: agonists of gsp mutant (McCune-Albright syndrome); 0.13% of 340,000 active; gsp mutant cells, cAMP HTRF, 30 min; AID 624287; Potency, µM (highest dose often 76.9 µM), for the others: top-dose activation (cAMP increase), hits mostly activators; active = well fitted activation curve with a large enough effect; inconclusive = small, poorly fitted or top-dose-only effect, or another doubt; inactive = no such curve, though single readings can be large or run the other way; cell line not stated here;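 also: phosphodiesterase inhibitor Ro 20-1724 added with compounds to block cAMP breakdown; potency is read from the fitted curve at half-maximal effect; nearly all actives have a fitted effect of over 60% in size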
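Cells stably selected in G418 were plated at 2000/well, grown 16-24 hr, then given compounds in DMSO with the PDE inhibitor […] (300 uM solution added) for 30 min at 37C; cAMP was read by HTRF.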
gsp antag: antagonizes gsp, the McCune-Albright syndrome mutation; gsp-mutant cells, cAMP HTRF, 30 min; Potency, µM (highest dose often 76.9 µM), inactives show at the highest dose activity change, negative = inhibition, usual class: inhibitors; AID 624288; 0.4% of 340,000 active; calls by dose curve; cell line not stated here;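 also: intracellular cAMP measured with PDE inhibitor Ro 20-1724 present during compound exposure; potency is read from the fitted curve at half-maximal effect; % is scaled to controls: 0 for no effect and ±100 for the full control effect; nearly all actives have a fitted effect of over 65% in size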
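Cells, 2000/well, grown 16–24 h in DMEM 10% FBS with 0.5 mg/ml G418, then compounds plus […] (300 uM addition stock), 30 min at 37C. cAMP read by HTRF (cAMP-d2 and anti-cAMP antibody-K in lysis buffer) after 30 min RT.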
pAkt inh: Akt phosphorylation inhibition. Neuro2A IGF-stimulated pAkt S473 HTRF, 20 min; active compounds read low. activity change, % for hits at 50 µM. 0.32% of 360,000 active. AID 651550; in the data active = activity change below about -80%; inconclusive = mostly about -51% to -80%; also: % is scaled to controls: 0 for no effect and ±100 for the full control effect
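Neuro2A cells in DMEM with 0.5% FBS, overnight at 37 deg C, given compound at single 50 µM final, then IGF (6 nM final) for 20 min at 37 deg C. Lysed; phospho-Akt Ser473 by HTRF after 24 h, 665/615 ratio.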
RXFP1 antag: antagonists of human relaxin receptor RXFP1; Q9HBX9; HEK293-RXFP1, relaxin-stimulated cAMP HTRF, 30 min; active compounds read low; activity change, negative = inhibition, % at 57.5 µM; 0.59% of 350,000 active;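 active = activity change of -60% or lower, but not beyond a set lower limit; inconclusive = change between -60% and -40%, or beyond the set limit; inactive = change above -40%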; also: % is scaled to controls: 0 for no effect and ±100 for the full control effect
Numbers without * were called inactive; i = inactive; ? = inconclusive; nt = no result shown; [ ] = another dose, or the depositor's remark.

SMILES	RXFP1 agonist	ClpP mod	gsp agonist	gsp antag	pAkt inh	RXFP1 antag
CCn1cc(C(=O)N(C)c2ccccc2F)c2cc(OC)c(OC)cc2c1=O	-1.8%	-6.7%	-4.5%	5.6%	i	4.1
Nc1ncnc2nc(SCC(=O)Nc3ccccc3F)[nH]c12	10.4%	nt	12.6%	10.3%	i	-3.8
Cc1nn(CCC#N)c2[nH]c(=O)cc(C(F)(F)F)c12	2.9%	nt	?	4.4%	i	14.9
CCc1ccc(NC(=O)c2ccc3c(c2)c(C)c(C)n3Cc2ccccc2)cc1	0.5%	22.4µM*	nt	nt	nt	-17.6
NC1=NC(=O)C(Cc2ccc(Br)cc2)S1 (stereo not given)	1.2%	-0.1%	-29.7%	-3.5%	nt	-8.8
Cc1cc2c(cc1S(=O)(=O)NCCc1ccccc1)NC(=O)CO2	1.3%	nt	-16.7%[15.4 µM]	3.9%	i	10.3
COc1cc(NC(=O)CCc2nnc3ccc(N4CCN(c5cccc(OC)c5)CC4)nn23)cc(OC)c1	15.8µM*	-1.1%	?	10.3%	i	4.0
ClC(Cl)(c1nnnn1-c1ccccc1)c1nnnn1-c1ccccc1	1.2%	-0.2%	-5.4%	?	i	-91.0*
CN(C)C(=O)CSc1cccc2cccnc12	1.3%	20µM*	-3.8%	12.9%	i	-11.2
Cc1ccc(Cn2c(=O)c3cccnc3n(CC(=O)Nc3cc(Cl)ccc3C)c2=O)cc1	-1.8%	-11.5%	nt	nt	nt	nt
Cc1c(C(=O)N(Cc2ccc(N(C)C)cc2)CC2CCCO2)oc2ccc(Cl)cc12 (stereo not given)	2.6%	0.7%	nt	nt	nt	0.8
CCc1ccc(N2CC(C(=O)OCC(=O)Nc3ccc(C#N)cc3)CC2=O)cc1 (stereo not given)	1.5%	1.1%	-78.6%	-2.2%	i	3.6
Cc1nc(SCC(=O)N2CCN(c3ccccn3)CC2)c(C#N)c(C)c1C	nt	-12.3%	?	-10.6%	i	5.9
CN(C)S(=O)(=O)c1cc(NC(=O)CNCCN2CCOCC2)ccc1Cl	-0.5%	-0.7%	-25.8%	8.9%	i	3.1
Cc1ccc(OCc2nc(-c3ccc(C(=O)NCCc4ccc(Cl)cc4)cc3)oc2C)cc1	0.9%	-8.2%	nt	nt	nt	0.7
N#Cc1nc(-c2ccc(OCc3ccc(Cl)cc3)cc2)oc1NCCCn1ccnc1	4.4%	25.1µM*	0.0%	-2.2%	i	3.6
C[C@@H](C(=O)NCCc1ccccc1)N1C(=O)N2CCc3c([nH]c4ccccc34)[C@@]2(C)C1=O	0.7%	0.6%	nt	?	i	nt
Cc1ccc(-c2nn(-c3ccccc3)cc2C(=O)N2CCN(C3CCS(=O)(=O)C3)CC2)cc1 (stereo not given)	0.2%	0.1%	-5.2%	2.9%	i	-3.4
C=C(C)Cn1c(CCNC(=O)CC)nc2ccccc21	1.3%	31.6µM*	-59.6%	5.1%	i	-4.8
O=S(=O)(Nc1ccc(-c2ccc(N3CCOCC3)nn2)cc1)c1ccc(Cl)c(Cl)c1	-2.5%	nt	18.6%[15.4 µM]	35.5µM*	i	-11.8
O=C(O)c1nn(-c2ccccc2)nc1-c1nn(-c2ccccc2)nc1C(=O)O	-0.8%	25.1µM*	-25.4%	8.1%	i	3.2
O=C1/C(=C/c2ccccc2)SC(=S)N1CC(=O)N1CCCCC1c1cccnc1 (stereo not given)	-4.4%	1.3%	30.4%	39.8µM*	i	6.6
CC1(C)O[C@@H]2C[C@H]3[C@@H]4CCC5=CC(=O)C=C[C@]5(C)[C@@H]4[C@@H](O)C[C@]3(C)[C@]2(C(=O)CO)O1	nt	nt	nt	nt	nt	-3.7
Cc1ccc(-c2cc(C(=O)NCc3ccccn3)c3ccccc3n2)cc1	0.0%	14.1µM*	28.2%	0.4%	i	-6.3
CC1CN(C(=O)N2CCC(C(=O)NCCC3=CCCCC3)CC2)c2cc(Cl)ccc2O1 (stereo not given)	2.5%	-0.2%	nt	nt	nt	-14.0
SMILES	RXFP1 agonist	ClpP mod	gsp agonist	gsp antag	pAkt inh	RXFP1 antag
OC(CNc1ccnc2cc(Cl)ccc12)CNC1CCCCC1 (stereo not given)	nt	28.2µM*	4.3%	3.2%	i	-6.2
O=C(C[n+]1cccc2cccc(O)c21)c1ccccc1	nt	-2.7%	nt	nt	nt	nt
CC1(C(=O)NS(=O)(=O)c2ccccc2Cl)CCN1C(=O)C1CCCCC1 (stereo not given)	nt	-3.8%	nt	nt	i	nt
Cc1cccc(NC(=O)Cn2cc(C(=O)c3ccco3)c3ccccc32)c1C	6.2%	-22.1%	nt	nt	nt	-26.6
CC(C)CNS(=O)(=O)c1ccc(NC(=O)Cn2nc(-c3ccc(F)cc3)ccc2=O)cc1	-0.2%	28.2µM*	-15.6%[15.4 µM]	-5.6%	i	-12.5
COc1ccc(NC(=O)c2c(NCc3ccc(C)o3)sc3c2CCCCC3)c(OC)c1	-0.3%	0.9%	nt	nt	nt	?
CCCN(CCC)CCCNC(=O)c1cn(CCOC)c(=O)c2c1c1ccccc1n2C	2.6%	14.1µM*	-49.8%	-11.2%	i	7.7
CCN1CCN(S(=O)(=O)c2ccc(Cl)c(C(=O)N(C)CC(=O)Nc3c(C)cccc3C)c2)CC1	nt	0.0%	-15.2%	14.2%	i	2.1
O=C(C[n+]1cccc(Br)c1)c1ccc(Br)cc1	nt	1.0%	nt	nt	nt	nt
COc1ccc(/C=C/C(=O)NCc2cn(C)nc2C)cc1COc1ccc(Cl)cc1Br	0.1%	14.1µM*	7.5%	-4.4%	i	-6.1
CCn1c(N2CCN(S(=O)(=O)c3ccc(Cl)cc3)CC2)nc2ccccc21	-0.6%	nt	-7.9%[15.4 µM]	31.6µM*	i	-20.0
O=C(COC(=O)c1ccc(Br)cc1)Nc1cccnc1Cl	1.4%	-2.0%	8.4%	0.5%	i	7.4
CCN(CC)CCCNC(=O)c1ccc2c(c1)NC(=O)C(CS(=O)(=O)Cc1ccc(F)cc1Cl)N2 (stereo not given)	5.4%	3.16µM*	nt	nt	nt	-15.3
COc1ccc(N(CC(=O)N2CCCCC2)S(=O)(=O)c2ccc(OC)c(OC)c2)cc1	0.1%	-2.5%	nt	nt	nt	-1.0
CCc1cccc(NS(=O)(=O)c2ccc3c(c2)N(CC(=O)OC)C(=O)CS3)c1	2.2%	-4.9%	nt	nt	nt	-10.2
O=c1[nH]c2cc3c(cc2cc1C(c1nnnn1C1CCCCC1)N1CCSCC1)OCCO3 (stereo not given)	23.4%	35.5µM*	?	42.2%	?	4.0
COc1ccccc1-c1noc(CCC(=O)Nc2cccc(C(F)(F)F)c2)n1	4.0%	0.2%	-16.9%	?	-104.8%*	10.3
NC(=S)N/N=C\c1ccc(-c2cccc(Cl)c2Cl)o1	-2.2%	-4.9%	-4.8%	-6.0%	-122.1%*	-28.4
O=c1[nH]c(-c2ccccc2)ncc1OCc1ccccc1	nt	0.8%	8.1%	6.5%	i	-1.5
COc1ccc(-c2nc(-c3cccs3)c(-c3cccs3)[nH]2)cc1O	7.8%	25.1µM*	1.0%	?	i	-28.0
CCn1nnc(NC(=O)c2ccc(-c3ccc(Cl)cc3)o2)n1	-0.7%	11.2µM*	0.4%	-17.0%	i	6.5
COCCn1c(C)cc(O)c(C(c2ccc(Cl)cc2)N2CCCCC2)c1=O (stereo not given)	3.6%	-1.4%	nt	nt	nt	-11.1
CNCCCOc1ccc2c(c1)CCC2	-0.7%	nt	-1.7%	5.4%	i	16.0

Source: PubChem BioAssay
